# This is a sample that favours compounds with a hit; in the whole collection about 13% have one here.
# HCMV inh – human cytomegalovirus inhibition. HFF cells, HCMV-luciferase reporter, 72 h; stronger effect = lower value. activity change, negative = inhibition, % at 57.5 µM. hit rate 4.5% among 410,000; in the data active means activity change below about -60%; inconclusive means no clear call, values can overlap the other calls; inactive means above about -39%
#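 Compounds were evaluated in HFFs infected with an HCMV luciferase reporter virus (MOI 1 PFU/cell). Luciferase in lysates collected 72 h post infection served as the replication measure.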
# Pf growth 96h – P. falciparum growth inhibition at 96 hours; P. falciparum luciferase reporter growth, 96 h; Potency, µM (highest dose often 28.7 µM), for the others: at the highest dose activity change, negative = inhibition, actives largely listed as inhibitors; hit rate 6.9% among 320,000; AID 504834; further: potency means the concentration at half of the fitted maximal effect
#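 Two parasite generations (96 h, 37 C, 5% CO2) of compound exposure in infected erythrocytes (0.05% parasitemia, 2% hematocrit). Luciferase-reporter P. falciparum; decreased luminescence indicates inhibited growth, aimed at apicoplast-acting delayed death.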
# HCV inh – inhibitors of hepatitis C virus infection. Huh7.5.1 HCVcc-Cre infection, luciferase reporter, 44 h. AID 651820. Potency, µM (doses to about 41.8 µM), for the others: at the top dose activity change, negative = inhibition, most hits filed as inhibitors. hit rate 3.4% among 340,000; further: potency means the concentration at half of the fitted maximal effect
#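 Seed cells (1,000/well) for 4 h; treat with compound and infect with HCVcc-Cre, moi about 0.5. Incubate 44 h, then detect luciferase activity.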
# Pf growth 48h – P. falciparum growth inhibition at 48 hours (one generation); P. falciparum luciferase growth in erythrocytes, 48 h; Potency, µM (top dose mostly 28.7 µM), for inactives: at the top dose activity change, negative = inhibition, actives largely listed as inhibitors; hit rate 5.9% among 310,000; AID 504832; further: potency means the concentration at half of the fitted maximal effect
#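 Luciferase-expressing parasites in RBCs, 2% Hct / 0.1% parasitemia final; RPMI 1640 + 0.5% Albumax; 37 C, 5% CO2, one generation; luminescence read-out, lower signal = inhibition.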
# An asterisk follows results filed as active; i = inactive; ? = inconclusive; nt = no result given. Unless noted, the call rests on the fitted dose curve; in most records, active means well fitted inhibition curve with a large enough effect; inconclusive means small, poorly fitted or top-dose-only effect, or another doubt; inactive means no such curve, though single readings can be large or run the other way. On the % scale 0 is the no-effect control and ±100 the full control effect.
SMILES,HCMV inh,Pf growth 96h,HCV inh,Pf growth 48h
O=C(C1CCC1)N1CCc2cc(S(=O)(=O)N3CCN(c4ccccn4)CC3)ccc21,nt,-1.7%,?,10.4µM*
Fc1ccc2[nH]c(-c3cccs3)cc2c1,-2.4,nt,nt,nt
O=c1c2ccccc2nc(-c2ccccc2Cl)n1O,-30.8,?,2.8%,i
COc1ccccc1C(=O)NCCn1cc(SCC(=O)Nc2cc(C)on2)c2ccccc21,-39.1,-0.7%,31.6µM*,?
COc1ccc(NC(=O)C2(C)Cc3c(-c4cccc(NC(C)=O)c4)ccnc3O2)cn1 (stereo unspecified),-71.6*,nt,nt,nt
Cc1ccccc1CSCc1nc2ccccc2[nH]1,-3.2,-25.8%,?,?
COc1ccc(S(=O)(=O)N2CCCCC2)cc1NC(=O)c1ccccc1,-16.2,-9.0%,5.9%,-1.3%
Cc1ccc(-c2nc(SCC(=O)N3CCc4ccccc43)c3c(=O)n(C)c(=O)n(C)c3n2)cc1,-1.6,nt,nt,nt
CCc1ccc(N(CC(=O)N2CCCCCC2)S(C)(=O)=O)cc1,-12.6,?,18.4%,-10.4%
O=C(O)c1cc(-c2ccc(Br)s2)nc2ccccc12,16.5,?,7.3%,45.6%
Cc1ccc(C)c(N2CCN(C(=O)c3cc4cc5ccc(C)cc5nc4s3)CC2)c1,1.6,nt,nt,nt
CN(C)c1ccc(-c2ccnc3c2CC(C)(C(=O)Nc2cccc(OC(F)(F)F)c2)O3)cc1 (stereo unspecified),8.3,nt,nt,nt
Cc1ccc2[nH]c(=O)c(CN(CCCO)S(=O)(=O)c3c(C)ccc4nsnc34)cc2c1,58.7,5.86µM*,3.7%,0.1%
COC(=O)c1ccc(C2c3c(oc4ccc(C)cc4c3=O)C(=O)N2Cc2ccc3c(c2)OCO3)cc1 (stereo unspecified),-109.5*,nt,nt,nt
Brc1cc(Br)c2ncnc(N3CCCCC3)c2c1,-103.9*,?,?,-15.9%
O=C(NCc1cccnc1)c1nn(-c2ccc(Cl)cc2)nc1CO,45.9,nt,nt,nt
Cc1cccc(Oc2ccc(N)cc2)c1,60.6,34.3%,?,nt
COc1cccc(-c2cc(CNC(=O)[C@H]3O[C@@H](n4cnc5c(N)ncnc54)[C@H](O)[C@@H]3O)no2)c1,43.0,nt,nt,nt
O=C(CSc1cn(CCNC(=O)c2cccs2)c2ccccc12)NC1CCCCC1,-12.7,?,?,?
Cc1ccc(S(=O)(=O)N(C)C)cc1NC(=O)C(C)N(C)CCOc1ccc(Cl)cc1 (stereo unspecified),-78.5*,?,10µM*,?
COc1ccc(CNC(=O)CC2C(=O)NCCN2CC(C)(C)C)c(OC)c1 (stereo unspecified),?,10.4µM*,8.1%,-7.7%
CC(C)NC(=O)C1(C)CN(S(C)(=O)=O)CC(=O)N1CC(F)(F)F (stereo unspecified),1.1,nt,nt,nt
CCOC(=O)c1c(NC(=O)c2ccc(S(=O)(=O)N(CC(C)C)CC(C)C)cc2)sc2c1CCN(CC)C2,-30.3,nt,nt,nt
CC(C)Cn1cnc2c1c(=O)n(CC(=O)NC(=O)NC(C)(C)C)c(=O)n2Cc1ccccc1,-3.5,?,?,2.94µM*
CCOc1ccccc1NC(=O)C(C)N(c1ccccc1)S(C)(=O)=O (stereo unspecified),-17.0,nt,nt,nt
SMILES,HCMV inh,Pf growth 96h,HCV inh,Pf growth 48h
Cc1ccc(Cn2cnc3c(cnn3C(C)(C)C)c2=O)cc1,?,-20.2%,11.2µM*,55.7%
COC(=O)c1cc2c(c3c4cc(C)ccc4n(S(=O)(=O)c4cccc(C)c4)c13)C(=O)N(C)C2,-25.1,nt,nt,nt
CCCOc1nc2c(c(=O)n(C)c(=O)n2C)n1CC,nt,2.08µM*,nt,25.1%
O=C(NCCCN1CCOCC1)c1cc(-c2ccc(Cl)s2)nc2ccccc12,-11.5,?,?,16.5µM*
Cn1c(CN2CCCC2)nc2cc(NC(=O)c3ccc(Cl)cc3)ccc21,-73.0*,-24.1%,?,?
Brc1ccc2c(c1)C(OC1CN3CCC1CC3)c1ccccc1CS2 (stereo unspecified),-26.6,10.4µM*,31.6µM*,?
Cc1cc(NC(=O)Cn2c(=O)c3c(ncn3CC(C)C)n(Cc3ccccc3)c2=O)no1,21.7,4.65µM*,8.3%,8.28µM*
COc1cc2c(NCCCCCCO[N+](=O)[O-])ncnc2c(OC)c1OC,-25.0,nt,nt,nt
Brc1cccc(-c2cnn3c(-c4ccccc4)cc(-c4ccccc4)nc23)c1,3.8,nt,nt,nt
CN(c1ccc(C(=O)Nc2cccnc2)cc1)S(=O)(=O)c1ccccc1,-70.8*,32.7%,?,-27.0%
Clc1cccc(SC2CCNCC2)n1,nt,4.26µM*,nt,-1.1%
CC[n+]1c(C)cc2c(sc3ccccc32)c1C,-100.7*,?,?,?
CCc1ccc(NC(=O)CSc2nc3ccccc3c(=O)n2CCCC(=O)NCCCN2CCOCC2)cc1,-18.6,?,11.2µM*,7.38µM*
Clc1cccc(C(c2ccc3nc[nH]c3c2)n2ccnc2)c1 (stereo unspecified),nt,5.36µM*,nt,13.5µM*
O=C1Nc2ccccc2N(O)N1c1ccc(Cl)cc1,-7.5,30.3%,3.2%,21.7%
COC(=O)Cc1c(C)c2cc3c(c(C)c2oc1=O)OCN(CCc1ccccc1F)C3,-17.8,nt,nt,nt
CCN(CC)S(=O)(=O)c1ccc(N2CCOCC2)c(NC(=O)c2c3c(nc4ccccc24)CCC3)c1,-31.1,4.65µM*,?,7.38µM*
COc1cccc(C(=O)Nc2ccccc2OCc2cc(=O)n3ccccc3n2)c1,7.3,nt,nt,nt
O=C(NCc1ccc2c(c1)OCO2)NC12CC3CC(CC(C3)C1)C2,58.3,-14.5%,-30.7%,?
O=C(NNC(=S)Nc1ccc(Cl)cc1Cl)c1ccncc1,-2.1,4.15µM*,14.2%,24.1%
CCCCN(CCCC)CCNC(=O)c1cc(-c2cccnc2)nc2ccc(S(=O)(=O)N3CCC(C)CC3)cc12,-4.1,nt,nt,nt
CCn1ccc2cc(S(=O)(=O)N3CCCN(C(=O)NCC(=O)OC)CC3)ccc21,16.9,nt,nt,nt
S=C1NC[C@H](Cc2cccc3ccccc23)N1CC1CCCCC1,-23.8,?,2.82µM*,-26.8%
Cc1nc(-c2ccc(Cl)cc2)sc1CCNC(=O)C(=O)Nc1ccc(F)cc1F,47.3,nt,nt,nt
CCN(CC)CCNC(=O)c1nn(C)c2c1CS(=O)(=O)c1ccccc1-2,-0.9,nt,nt,nt
CCOc1ccc(-c2[nH]ncc2-c2ccc(Cl)cc2)c(O)c1,-85.6*,3.29µM*,-11.9%,8.28µM*
Cc1ccc(NC(=O)CSc2nc3ccccc3nc2Cc2ccccc2F)cc1F,-2.8,nt,nt,nt
CCOCCCNC(=O)c1cc(-c2ccc(Br)s2)nc2ccccc12,-19.6,10.4µM*,-16.0%,nt
CCc1nc2c(OCc3ccc(Cl)cc3)cccn2c1N(C=O)Cc1ccccc1,7.0,nt,nt,nt
COC(=O)CSc1nc2cc3c(cc2cc1C)OCO3,0.4,-8.8%,?,24.5%

# High-throughput results (PubChem BioAssay)
